# Columns and labels:
# Type in all cases: functional
# [1] = test system: Plasmodium falciparum; experiment: GSK_TCMDC: Inhibition of Plasmodium falciparum 3D7 in whole red blood cells, using parasite LDH activity as an index of growth. Test compounds present at 2uM
# [2] = test system: Plasmodium falciparum; experiment: GSK_TCMDC: Inhibition of Plasmodium falciparum Dd2 in whole red blood cells, using parasite LDH activity as an index of growth. Test compounds present at 2uM
# [3] = test system: HepG2; experiment: GSK_TCMDC: Percent inhibition of human HepG2 cell line. Test compounds present at 10uM.
SMILES,Inhibition [1],Inhibition [2],Inhibition [3]
N#Cc1ccc(/C=C/C(=O)NCCCCCN2CCN(C(=O)Nc3ccc(Cl)c(C(F)(F)F)c3)CC2)cc1,94%,0%,42%
Cc1ccc(Cn2c(N3CCC(C(=O)NCc4ccccn4)CC3)nc3ccccc32)cc1,100%,99%,0%
c1ccc(CNc2nc(NCCc3c[nH]cn3)nc(N3CCCC4CCCCC43)n2)cc1 (stereo not given),98%,100%,0%
CCOC(=O)C(C(=O)OCC)c1nc(C)ns1,99%,0%,10%
CCN(CC)CCOc1ccc(N(Cc2ccc(C(C)(C)C)cc2)C(=O)c2ccc(Cc3ccccc3)cc2)cc1OC.Cl,99%,73%,5%
CN(C)CCC(O)(c1ccc(Br)cc1)c1cccnc1 (stereo not given),96%,1%,22%
Cc1ccc2[nH]c(-c3cc(-c4cccc(CCN5CCOCC5)c4)cnc3N)nc2c1.O=C(O)C(F)(F)F,100%,99%,50%
CO/C(=C\C=C\c1cc2cc(Cl)c(Cl)cc2[nH]1)C(=O)NCCCN1CCN(c2cccc(OCC(=O)Nc3cccc(C(=O)c4ccccc4)c3)c2)CC1,94%,88%,48%
CC(C)COc1ccc(Cl)cc1Cc1ccc(-c2nc3ccc(Cl)cc3[nH]2)o1,97%,96%,19%
COc1ccc(NC(=O)c2ccc(Br)c(C)c2)cc1N1CCN(CCCc2c[nH]c3ccccc23)CC1,100%,64%,21%

# Reference: ChEMBL document CHEMBL1157539, “Thousands of chemical starting points for antimalarial lead identification” (Nature, 2010)
